Results: the supplement of paper PMC6555819

What was measured:
Assay in all cases: PBM binding z-score (relative to random genomic background probes); higher = stronger binding; sequences stand for … in GC…GCGATTGACAGCGTAGAATGAAGG
[1] = tested on: RARb homodimer (NR concentration 270 nM)
In short: (§1)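 The probes on custom Agilent 4×180K protein-binding microarrays were double-stranded, with 34-nt variable regions bearing direct-repeat seeds, single-nucleotide variants, half-site ablations and random human genomic background sequences. Incubation lasted 1 h with ligand-free nuclear receptor dimers in PBS pH 7.4, 2% milk, 0.02% Triton X-100, 1 mM DTT, 0.2 mg/mL BSA and 0.4 mg/ml salmon testes DNA. Antibodies against each partner (one per run) detected bound dimers, and fluorescence scans were regression-normalized. Binding z-scores take the random background probes as reference.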

[2] = tested on: RARg:RXRa (NR concentration 270 nM, RXRa partner concentration 90 nM)
In short: as §1

[3] = tested on: RARg homodimer (NR concentration 270 nM)
In short: as §1

[4] = tested on: RXRa DBDmut IVT, anti-RXR (DBD mutation: RXRa K156A/R161A, NR concentration 90 nM)
In short: as §1

[5] = tested on: RXRa homodimer (NR concentration 180 nM)
In short: as §1

[6] = tested on: THRa:RXRa (NR concentration 90 nM, RXRa partner concentration 90 nM)
In short: as §1

[7] = tested on: THRa homodimer (NR concentration 90 nM)
In short: as §1

[8] = tested on: VDR:RXRa (NR concentration 270 nM, RXRa partner concentration 90 nM)
In short: as §1

[9] = tested on: VDR homodimer (NR concentration 270 nM)
In short: as §1

Sequence | PBM binding z-score [1] | PBM binding z-score [2] | PBM binding z-score [3] | PBM binding z-score [4] | PBM binding z-score [5] | PBM binding z-score [6] | PBM binding z-score [7] | PBM binding z-score [8] | PBM binding z-score [9]
TCTCGGAGGACAAGAAGGTCAGAGCTTTCCAGAG | 3.34 | 2.76 | 3.26 | 0.905 | 1.69 | 2.09 | 0.236 | 1.8 | 0.789
AGAATGAGGTTATACGTAGATCCGGGAAGAAAGT | 0.443 | 1.39 | 0.944 | 1.78 | 1.82 | 1.94 | 0.512 | 1.15 | 0.912
CGTCAAAGTTCAACTAAGGTAACGTAAAGCACGC | 4.51 | 5.92 | 6.41 | 4.68 | 5.28 | 5.33 | 1.93 | 4.74 | 3.26
ACTATTAGTTGACTTAGGGGAACCGATACGACGC | 0.325 | 0.568 | 0.663 | 1.15 | 0.583 | 1.11 | 0.616 | 0.378 | 0.357
CCTAGCAGGCCAATCTGGGTCACTCGAGGCTTGA | 2.3 | 1.11 | 1.12 | -0.0882 | 0.738 | 3.7 | 0.253 | – | 0.136
CAAACTAGGTCGAGAGGTCAAAGTCCGCTTCCCG | 4.73 | 5.98 | 5.09 | 2.17 | 6.17 | 3.62 | 1.8 | 5.01 | 3.99
ATCGAAAGTTCGACGAGGTGAGTATACACCGTTT | 1.42 | 1.75 | 1.85 | 1.63 | 1.28 | 2.5 | 0.567 | 2.81 | 1.59
GGGACTGGGGCAAAGCAGGTTACCATAAGGTTGG | 1.75 | 0.941 | 0.994 | -1.03 | 0.55 | 3.3 | 1.32 | 0.732 | 0.624
TAGCCTAGGTGATTCAGGGGCCAGTATAGAAAGC | 0.919 | 0.914 | 0.0636 | -0.561 | -0.089 | 0.651 | -0.0483 | -0.381 | -0.15
TCTTGTAGATCAAGCAGGTTCAGAAAGCCTGAGT | -0.055 | -0.213 | -0.414 | 0.872 | 0.0665 | 0.613 | -0.659 | 1.93 | 2.13
AATACATGGTCATCGTAGGCCAGAGTACGCACAG | 0.899 | 0.696 | 1.26 | -0.177 | 0.994 | 1.25 | -0.339 | – | 0.322
CCTTACGGGTCACTCCAGGTTATTGCATCGGAGT | 3 | 4.17 | 3.98 | 1.4 | 3.97 | 4.94 | 0.878 | 4.46 | 1.95
TCTTGTAGAACAATAGAGGTTAAGAAAGTGCGCT | 1.19 | 0.879 | 0.347 | 0.757 | 1.42 | 1.53 | -0.547 | 1.65 | 0.225
AGAACGGGGGCACGCTGAGTTGATAGCAGAGTAG | 1.94 | 3.62 | 3.2 | 2.78 | 2.94 | 2.9 | 0.833 | 4.23 | 3.45
TTCCCAAGGTGAGCTGAGGTCGTTGATCCAACTC | 1.95 | 1.28 | 0.949 | 0.117 | 1.34 | 4.52 | 2.4 | 4.13 | 2.61
CAAACTAGGTCACAGAGGTAAAAGTCCGTGCGTA | 3.54 | 4.87 | 5.32 | 1.95 | 3.93 | 3.71 | 1.63 | 4.96 | 2.01
TAGACAGGGTCAAAGGCCAGAGTACGAATGTCGA | 3.3 | 5.52 | 4.86 | 2.49 | 6.9 | 3.23 | 0.292 | 4.73 | 2.18
ATACCAATGTGATCGTGAGGTCGTTGATACTAAC | 0.979 | 0.681 | 0.227 | 0.777 | 1.06 | 2.45 | 2.24 | 1.62 | 2.83
TATACAGGGTCAAAGGCCAGACTACGAATGTCGA | 3.59 | 5.73 | 5.23 | 3.01 | 6.99 | 3.6 | 0.88 | 4.68 | 2.33
TCTTCTAGATCAAAGGTTAAGAAAGCCGAAGCCT | 1.54 | 1.99 | 1.03 | 0.838 | 2.95 | 1.51 | -0.597 | – | 0.119
AGAGTGAGGTTATACGTAGATCAGGGAAGAAAGT | 1.53 | 1.82 | 1.28 | 1.38 | 2.03 | 2.21 | 1.15 | 1.6 | 1.41
GTACCAAGGTGAATAGGTCGTTCATGAGTAGGCG | 1.96 | 2.67 | 1.47 | 0.154 | 1.99 | 1.78 | 0.565 | 1.06 | 0.67
AGAATGAGGTTAAGATCTGGGAAACAGAATACAT | 0.808 | 2.11 | 1.54 | 1.04 | 2.48 | 2.26 | 0.582 | 1.13 | 0.27
TTATATAGGTAATACAGGTGAAAGTCGGCATCTA | 0.731 | 0.618 | 0.933 | 0.117 | 1.11 | 1.06 | 0.46 | 0.727 | 0.401
TCAGACAAGTGAAGGTAACTCAGGTACGCAGTCG | -0.322 | 0.211 | 0.249 | 1.1 | 0.825 | 1.1 | -0.375 | 0.46 | -0.0282
CCAGACAGGTGAGAAGGTACCTCAGCCTCGATTA | 0.101 | 0.161 | 0.0168 | 0.0456 | 0.155 | 0.0348 | 0.0556 | -0.437 | -0.352
GATACAGGGTCAGCTAGAGGCCTGAGTATGGAAA | 2.73 | 4.73 | 4.64 | 1.14 | 4.29 | 2.49 | 0.0158 | – | 0.311
ACTAGCAGGCCAAGCTTGGGTCACTCAAACAAAG | 2.07 | 2.09 | 1.49 | -0.187 | 0.849 | 2.18 | 0.602 | – | -0.227

Sequence | PBM binding z-score [1] | PBM binding z-score [2] | PBM binding z-score [3] | PBM binding z-score [4] | PBM binding z-score [5] | PBM binding z-score [6] | PBM binding z-score [7] | PBM binding z-score [8] | PBM binding z-score [9]
CGTCCAAGGTCAGCAGGTCAGTTAAAGCGACGTG | 5.1 | 6.48 | 7.2 | 2.34 | 5.18 | 4.27 | 2.96 | – | 1.71
AGAATGAGGTTACCAAAGATAAGGGAAACGCTTG | 0.456 | 1.85 | 1.54 | 1.02 | 2.18 | 2.55 | 0.618 | – | 0.393
TCGCCTAGGTCATTGGGCCAGTATAGTACGCATC | 2.87 | 3.95 | 3.88 | 2.13 | 2.69 | 2.68 | 0.959 | – | 1.57
TCTAGCAGGCCAGAGGGTCACTCAGGAGGTACGG | 2.75 | 2.62 | 1.67 | 0.0347 | 2.54 | 1.74 | -0.132 | – | 0.271
GGAACGAGGGCAAGTTGGTAGCAGAGTTTGATGG | 1.6 | 1.27 | 2.08 | 2.05 | 0.826 | 1.41 | 0.26 | – | 1.91
TCATATAGGTAAAGGTGAATGTCGAACGATATGA | 1.3 | 1.37 | 1.21 | 0.686 | 1.9 | 1.16 | -0.293 | – | -0.0294
CGTACAAGGTCAAGGTCAGTGAAAGAGACTCGAA | 5.35 | 6.85 | 7.48 | 3.82 | 6.83 | 4.45 | 3.84 | – | 3.49
GCTTGCGGGTCAAAGGTTATAGCATGAATAGAAT | 2.73 | 6.3 | 4.14 | 2.1 | 8.79 | 3.83 | -0.22 | – | 0.927
CTTTACGGGTCACTCCAGGTTATAGCATCGGAGT | 3.36 | 4.62 | 4.65 | 2.29 | 4.54 | 5.08 | 0.775 | – | 1.88
CTCGAAAGGTCGTGCTCAGGTGAGAATACCAAAC | 2.73 | 5.24 | 4.09 | 2.05 | 4.93 | 4.12 | 1.14 | – | 0.913
CCTACTGGGCCATGCAGAGGTCATTGATCATATG | 3.99 | 4.29 | 2.87 | 0.291 | 3.81 | 3.05 | 1.12 | – | 3.36
ACTCGGAGGACAACGGTCAGAGCTACGCCAGTGA | 1.51 | 1.06 | 2.14 | 0.0365 | -0.0292 | 0.773 | -0.132 | – | -0.272
CGACCAAGGTCAAGGTCAGTGAAAGAGACTCGAA | 4.91 | 6.66 | 7.49 | 3.4 | 6.54 | 4.31 | 2.79 | – | 2.52
TCTAGTTGGCCACGGAGGTCACACACGACGGGTA | 3.85 | 3.98 | 3.67 | 0.683 | 4.31 | 3.48 | 2.53 | – | 1.99
CCGAGTAGGTTATGGGGCCTTCAGGCAACGGTGA | 0.593 | 0.0658 | 0.0449 | -0.932 | 0.358 | 0.547 | 0.292 | – | 0.0348
TAGCCTAGGTCAGATCGGGCTAGTATACGCTATA | 1.59 | 2.48 | 3.26 | -0.66 | 1.34 | 3.37 | -0.538 | – | -0.698
CAGCCTAGGTCAGGGCCAGTGTAGGAGGAACGTT | 2.75 | 2.76 | 3.69 | -0.674 | 1.58 | 2.17 | 0.608 | – | -0.169
CCAGACAGGTGAGAAGGCAACTCAGCCTCGATTA | 0.103 | 0.0395 | 0.271 | 0.0472 | 0.0532 | -0.202 | -0.363 | – | 0.221
AGAAAGAGGGCACGCTGAGTTGATAGCAGAGTAG | 1.64 | 2.5 | 3.08 | 1.36 | 1.83 | 1.5 | -0.338 | – | 1.23
ACTGTTAGTTGAGACGAGGGCAACCGATAGGTTG | 1.26 | 0.764 | 1.13 | 0.337 | 0.451 | 2.63 | 0.349 | – | 0.808
TCGAGTATGTTAGGGGCATTCAGAATGGCGTCGA | 0.285 | -0.134 | -0.085 | 1.26 | 0.27 | 0.709 | -0.0845 | – | 1.66
ATATGTAGGTTACATCCGGGTCATACAGGCTATG | 2.77 | 3.85 | 2.26 | 0.757 | 3.05 | 4.01 | 2.3 | – | 2.26
ACTAGCAGGCCTAGGGTCACTCAAGATTAGTCCG | 2.83 | 2.61 | 2.35 | 0.221 | 3.15 | 3.27 | 2.26 | – | 1.07
ATCGAAAGGTCGAAGGTGAGAATACCCACCCGAA | 2.62 | 4.34 | 4.24 | 1.42 | 5.85 | 2.23 | -0.0436 | – | 0.515
CCGACTGGCGCATAAGGTTACCATAAGCCAGCCC | 0.729 | 0.235 | 0.126 | -0.135 | 0.736 | 2.26 | 1.56 | – | 0.005
CCTCGTTGGTCAAGGTCACACACGCTATAGGTAC | 4.51 | 4.58 | 5.23 | 1.8 | 4.83 | 4.05 | 4.37 | – | 3.86
ACAGACAGGTGAGTGAAGGTAACGCAGCTGGACG | 0.215 | 0.259 | 0.522 | -0.546 | 0.362 | 1.83 | -0.423 | – | -0.319
